The values below come from PubChem BioAssay (Tox21).

A short description of test [1]: qHTS assay to identify small molecule agonists of the hypoxia (HIF-1) signaling pathway - cell viability counter screen (AID 1224844; calls by dose curve; note: nearly all actives have a fitted effect of over 50% in size; note: potency is the fitted concentration of half-maximal effect). Put shortly: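 Viability counter screen: HRE-bla ME-180 cells plated 5 hrs before compound addition, treated 17 hrs at 37C and 5% CO2, then CellTiter-Glo added after the FRET reporter read; luminescence after 30 min.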
The nature of test [2]: qHTS assay to identify small molecule agonists of H2AX (AID 1224845; active = well fitted activation curve with a large enough effect in the signal ratio in the repeat runs, not every such curve was filed as active; the % refers to the signal ratio; note: potency is the fitted concentration of half-maximal effect). The essentials: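 Wild-type CHO-K1 cells plated overnight, then exposed 3 hr at 37C to compounds at 15 concentrations (0.76% DMSO). Lysed, then HTRF anti-pH2AX(S139)-cryptate/anti-H2AX-d2 detection after 24 hr at room temperature; emissions 665 and 620 nm.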
Test [3] in a line: qHTS assay to identify small molecule antagonists of the estrogen related receptor (ERR) signaling pathway from Tox21 library (AID 1224848). Note: nearly all actives have a fitted effect of over 50% in size. Note: potency is the fitted concentration of half-maximal effect. The essentials: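 Tox21 10K compounds in DMSO tested for ERR pathway antagonism in NTP's ERR cell line; 18 h, 37 C exposure; ONE-Glo luminescence.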
Test [4] is described as follows: qHTS assay to identify small molecule agonists of the estrogen related receptor (ERR) signaling pathway from Tox21 library (AID 1224849; calls by dose curve; note: nearly all actives have a fitted effect of over 15% in size). The following applies: ERR reporter cell line, ONE-Glo luciferase, 18 h. Put shortly: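 Quantitative HTS in agonist format: NTP ERR cell line, compounds transferred in DMSO after 6 h plating, 18 h incubation at 37 C, ONE-Glo luminescence endpoint.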

Test [5] in a line: qHTS RealTime-Glo MT Cell Viability Assay in HepG2 cells - 24 hour (AID 1224867). Note: nearly all actives have a fitted effect of over 50% in size. Note: potency is the fitted concentration of half-maximal effect. Put shortly:
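Cell number in HepG2 cultures estimated from NanoLuc luminescence generated by metabolic reduction of a prosubstrate by living cells. The homogeneous, nonlytic format allowed repeated reads at 0, 8, 16, 24, 32 and 40 h of compound exposure.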

Test [6] in a line: qHTS RealTime-Glo MT Cell Viability Assay in HEK293 cells - 32 hour (AID 1224868). Note: nearly all actives have a fitted effect of over 50% in size. Note: potency is the fitted concentration of half-maximal effect. The essentials:
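Homogeneous bioluminescent viability format in HEK293 cells (600 cells/well). Following 5 h at 37 C/5% CO2, 23 nL compound was pintooled; the signal was measured repeatedly during 40 h incubation.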

The nature of test [7]: A CellTox Green Cytotoxicity Assay to monitor cytotoxicity in HEK293 cells - 0 hour (AID 1224869). Note: nearly all actives have a fitted effect of over 50% in size. The essentials: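 Dead-cell fluorescence measured kinetically: asymmetric cyanine dye, HEK293, 600 cells/well, 5 h settle, 23 nL cpd/DMSO, 37 C, reads 0–40 h every 8 h.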
Test [8] in a line: qHTS RealTime-Glo MT Cell Viability Assay in HepG2 cells - 40 hour (AID 1224870). Note: nearly all actives have a fitted effect of over 50% in size. Note: potency is the fitted concentration of half-maximal effect. The essentials:
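HepG2 cells mixed with RealTime-Glo MT reagents (NanoLuc plus cell-permeant prosubstrate) were seeded at 600 cells/well, incubated 5 h at 37 C/5% CO2, then pinned with compounds in DMSO; nonlytic luminescence tracked viability during 40 h treatment.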

Test [9] is described as follows: qHTS assay to identify small molecule agonists of H2AX - cell viability counter screen (AID 1224847; calls by dose curve; note: nearly all actives have a fitted effect of over 30% in size; note: potency is the fitted concentration of half-maximal effect; for activity change, negative = cytotoxicity: top concentration of the series differs between compounds). Put shortly:
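Compounds tested at 15 concentrations were incubated 3 hr at 37C with wild-type CHO-K1 cells; cellular ATP-based luminescence (CellTiter-Glo) indicated viability.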

Test [10] can be described thus: qHTS assay to identify small molecule agonists of the hypoxia (HIF-1) signaling pathway (AID 1224846; active = well fitted activation curve with a large enough effect in the signal ratio in the repeat runs, not every such curve was filed as active; the % refers to the signal ratio). Put shortly:
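Agonist mode reporter screen. ME-180 cells stably expressing bla under HRE control received test compounds in DMSO for 17 hrs (37C, 5% CO2), and beta-lactamase activity was then detected with the CCF4-AM FRET substrate.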

Where [11] appears, read: at 92.4 µM (top of the series) unless noted.

Several values for one entry are separate records, joined by “and”; a condition that tells them apart may be missing. Equal entries are not always repeated. A number with no mark means an inactive call. Inconclusive results are not listed. Activity calls are given as the source filed them. Unless noted, calls come from the whole dose curve; as a rule, active = well fitted curve in the direction sought with a large enough effect in the repeat runs; inconclusive = weak or mixed curves; inactive = no such curve, though single readings can be large; an effect the other way counts as inactive or inconclusive.
% is set by controls: 0 for no effect and ±100 for the full control effect.

In the case of `Cc1cccc(N(C)C(=S)Oc2ccc3c(c2)C2CCC3C2)c1` (stereo unspecified), the Potency entry in [1], in test [2], in test [3], in test [5], in test [6] and in [7] was “inactive” in each case. The Potency result in test [8] was “inactive”. Besides, the activity change, positive = activation in test [4] (setting [11]) is -2.97% [at 42.5 µM].

With `CSc1ccc(C(=O)c2[nH]c(=O)[nH]c2C)cc1`, the Potency entry in test [1], in [2], in [3], in [5], in test [6] and in test [7] was “inactive” in each case. Besides, the Potency entry in test [8] was “inactive”.

For the compound `Oc1ccc(Cl)cc1Sc1cc(Cl)ccc1O`, the Potency was 26.8 µM (active) in test [1]; 35.7 µM (active) in [9]; 10.8 µM (active) and 11.9 µM (active) in test [3]; 19.5 µM (active) and 23.9 µM (active) in [6]. For the same compound, the Potency result in [2] and in [7] was “inactive” each time.

On to `O=C(Nc1cccc([N+](=O)[O-])c1)c1cc2ccccc2cc1O`, for which the Potency result in [1], in test [2], in [5], in test [7] and in test [8] was “inactive” in each case. Besides, the Potency in [9] is 11.3 µM (active). Further, in test [4] (setting [11]), the activity change, positive = activation is -21.9%.

For the compound `Nc1c2ccccc2nc2ccccc12`, the Potency in test [1] is 13.6 µM (active); in test [2] it was 88.6 µM (active); in test [3] it was 2.69 µM (active); in test [6] it was 7.66 µM (active) and 2.39 µM (active); in [8], 24.2 µM (active) and 13.4 µM (active). Moreover, the results for the activity change, positive = activation in [4] (at 42.5 µM (top of the series)) and in test [4] (at 92.4 µM (top of the series)) were -23% and -63.6%, respectively. In test [7], the Potency result was “inactive”.

Take `CCCCCCCCCCCCCCCCCC[N+](C)(C)C`: the Potency was 55.1 µM (active) in test [1], 90.1 µM (active) in test [9], 24.4 µM (active) in test [3] and 7.79 µM (active) in test [6]. For the same compound, the Potency result in [2] and in [7] was “inactive” in each case.

As to `COc1c(C)c2c(c(O)c1C/C=C(\C)CCC(=O)O)C(=O)OC2`, the Potency is 0.151 µM (active) in test [1] and 0.875 µM (active) in [2]. Also, the Potency entry in [9], in test [3], in [5] and in [7] was “inactive” throughout.

Take `CC(C)=CCOc1ccc(/C=C/C(=O)c2ccc(OCC=C(C)C)cc2OCC(=O)O)cc1`: the Potency entry in test [1], in [2], in [9], in test [6] and in [7] was “inactive” in each case. Besides, the activity change, positive = activation in test [4] (setting [11]) was -23.7% [at 42.5 µM].

Turning to `O=C(OCC(COC(=O)c1ccccc1)(COC(=O)c1ccccc1)COC(=O)c1ccccc1)c1ccccc1`, the Potency result in [1], in [2], in [9], in test [3], in test [5] and in test [7] was “inactive” throughout. For the same compound, in test [6], the Potency is 48.9 µM (active).

For `CSc1ccc(/C=C2/C(C)=C(CC(=O)O)c3cc(F)ccc32)cc1`, the Potency in test [1] is 10.7 µM (active). For the same compound, the Potency result in [2], in test [9], in test [3], in [5], in [6] and in test [7] was “inactive” each time. The Potency result in test [8] was “inactive”. Further, the activity change, positive = activation in test [4] (setting [11]) was -7.17% [at 42.5 µM].

In the case of `CN(C/C=C/C#CC(C)(C)C)Cc1cccc2ccccc12`, the Potency entry in test [1], in test [10], in [5], in [7] and in test [8] was “inactive” in each case. Also, the Potency in test [9] is 55.2 µM (active).

On to `CC(C)OC(=O)c1cc2c(OCC(O)CNC(C)(C)C)cccc2[nH]1` (stereo unspecified), for which the Potency entry in test [1], in [10], in test [5], in test [7] and in test [8] was “inactive” throughout. The Potency in [6] is 9.52 µM (active).

On to `CN(C)c1ccc(SC#N)cc1`, for which the Potency entry in test [1], in [10], in test [5], in test [6], in test [7] and in [8] was “inactive” in each case.

For `Oc1ccc2cc(SSc3ccc4cc(O)ccc4c3)ccc2c1`, the Potency result in test [1], in test [10], in test [7] and in test [8] was “inactive” each time. The Potency in test [9] is 89.9 µM (active); in test [3], 61.2 µM (active) and 54.5 µM (active). Besides, the activity change, positive = activation in test [4] (setting [11]) was -64.5% and -58.9%.

With `CC(=O)N1CCN(c2ccc(OC[C@H]3CO[C@](Cn4ccnc4)(c4ccc(Cl)cc4Cl)O3)cc2)CC1`, the Potency in [1] was 49 µM (active); in test [9], 101 µM (active); in test [3] it was 12.2 µM (active); in test [5], 49 µM (active); in test [6], 24.5 µM (active). In [4] (setting [11]), the activity change, positive = activation is -79.4%. Further, in test [7], the Potency result was “inactive”.

As for `CCN1/C(=C/C=C/c2sc3ccccc3[n+]2CC)Sc2ccccc21`, the activity change, negative = cytotoxicity in test [1] was 19.1% [at 15.8 µM]. For the same compound, the activation in test [10] is 0.484% [at 15.8 µM]. Also, the values for the Potency in test [9], in test [3] and in test [6] were 7.6 µM (active), 0.231 µM (active) and 1.04 µM (active), respectively. For the same compound, the activity change, positive = activation in [4] (setting [11]) was -58.8% [at 19 µM]. In addition, in test [7], the cytotoxicity was -12.5% [at 15.8 µM].

As for `C[C@@H](NCCCc1cccc(C(F)(F)F)c1)c1cccc2ccccc12`, the Potency in [1] is 23.9 µM (active); in test [9], 49.2 µM (active); in test [3] it was 26.6 µM (active); in test [5], 16.9 µM (active); in test [6], 23.9 µM (active); in test [8], 15.1 µM (active). For the same compound, the activity change, positive = activation in test [4] (setting [11]) was -58.9% [at 42.5 µM]. Moreover, the Potency result in test [7] was “inactive”.

In the case of `CCCC/C=C/CCCCO`, the Potency result in [1], in test [10], in test [9], in test [5], in [6] and in test [7] was “inactive” each time.

Regarding `C=CC(=O)OCC(CO)(COC(=O)C=C)COC(=O)C=C`, the Potency is 4.38 µM (active) and 17.4 µM (active) in [1]; 8.66 µM (active) and 13.7 µM (active) in [3]; 11 µM (active) and 12.3 µM (active) in test [5]; 3.48 µM (active) in test [6]; 12.3 µM (active) and 19.5 µM (active) in test [8]. For the same compound, the Potency result in [9] and in [7] was “inactive” in each case. Further, the activity change, positive = activation in [4] (setting [11]) is -68.9% and -80.3%.

For `CCCCc1oc2ccc(NS(C)(=O)=O)cc2c1C(=O)c1ccc(OCCCN(CCCC)CCCC)cc1`, the Potency in [1] is 15.1 µM (active); in test [9], 43.8 µM (active); in [3], 16.8 µM (active); in test [5], 9.52 µM (active); in [6], 9.52 µM (active); in test [8], 9.52 µM (active). Besides, the activity change, positive = activation in test [4] (setting [11]) was -64.5% [at 42.5 µM]. In addition, the Potency result in test [7] is “inactive”.

`CC1(C)CCC(C)(C)c2cc(C(=O)Nc3ccc(C(=O)O)cc3)ccc21`: the Potency entry in test [1], in [10], in test [5], in [6], in test [7] and in test [8] was “inactive” throughout. The activity change, positive = activation in test [4] (setting [11]) is -24.2%.

For `CCc1cc(Cc2cc(CC)c(N)c(CC)c2)cc(CC)c1N`, the Potency result in test [1], in test [10], in [5] and in test [7] was “inactive” in each case. Also, the values for the Potency in [9], in [3] and in [6] were 89.8 µM (active), 27.3 µM (active) and 38.9 µM (active), respectively.

Regarding `OC1(c2ccc(Cl)c(C(F)(F)F)c2)CCN(CCCC(c2ccc(F)cc2)c2ccc(F)cc2)CC1`, the Potency was 6.74 µM (active) in test [1]; 55.2 µM (active) in [9]; 8.41 µM (active) in test [3]; 9.52 µM (active) in test [5]; 9.52 µM (active) in test [6]; 9.52 µM (active) in test [8]. Besides, in test [4] (setting [11]), the activity change, positive = activation is -71.9% [at 42.5 µM]. The Potency entry in [7] was “inactive”.
